From PubChem BioAssay AID504339 (National Center for Advancing Translational Sciences (NCATS), 2011)
The whole screen tested about 390,000 compounds, of which about 17,000 (4.4%) were called active. Another 8% or so got no clear call; they are omitted. Calls follow the shape of the dose curve; as a rule, active = well fitted inhibition curve with a large enough effect; inconclusive = small, poorly fitted or top-dose-only effect; inactive = no such curve, though single readings can be large or run the other way. Only a selection was taken, and actives are over-represented in it overall.

Biological target: Lysine-specific demethylase 4A (Homo sapiens) (UniProt O75164)
Sequence (O75164 whole entry, looked up, the tested form may be a part): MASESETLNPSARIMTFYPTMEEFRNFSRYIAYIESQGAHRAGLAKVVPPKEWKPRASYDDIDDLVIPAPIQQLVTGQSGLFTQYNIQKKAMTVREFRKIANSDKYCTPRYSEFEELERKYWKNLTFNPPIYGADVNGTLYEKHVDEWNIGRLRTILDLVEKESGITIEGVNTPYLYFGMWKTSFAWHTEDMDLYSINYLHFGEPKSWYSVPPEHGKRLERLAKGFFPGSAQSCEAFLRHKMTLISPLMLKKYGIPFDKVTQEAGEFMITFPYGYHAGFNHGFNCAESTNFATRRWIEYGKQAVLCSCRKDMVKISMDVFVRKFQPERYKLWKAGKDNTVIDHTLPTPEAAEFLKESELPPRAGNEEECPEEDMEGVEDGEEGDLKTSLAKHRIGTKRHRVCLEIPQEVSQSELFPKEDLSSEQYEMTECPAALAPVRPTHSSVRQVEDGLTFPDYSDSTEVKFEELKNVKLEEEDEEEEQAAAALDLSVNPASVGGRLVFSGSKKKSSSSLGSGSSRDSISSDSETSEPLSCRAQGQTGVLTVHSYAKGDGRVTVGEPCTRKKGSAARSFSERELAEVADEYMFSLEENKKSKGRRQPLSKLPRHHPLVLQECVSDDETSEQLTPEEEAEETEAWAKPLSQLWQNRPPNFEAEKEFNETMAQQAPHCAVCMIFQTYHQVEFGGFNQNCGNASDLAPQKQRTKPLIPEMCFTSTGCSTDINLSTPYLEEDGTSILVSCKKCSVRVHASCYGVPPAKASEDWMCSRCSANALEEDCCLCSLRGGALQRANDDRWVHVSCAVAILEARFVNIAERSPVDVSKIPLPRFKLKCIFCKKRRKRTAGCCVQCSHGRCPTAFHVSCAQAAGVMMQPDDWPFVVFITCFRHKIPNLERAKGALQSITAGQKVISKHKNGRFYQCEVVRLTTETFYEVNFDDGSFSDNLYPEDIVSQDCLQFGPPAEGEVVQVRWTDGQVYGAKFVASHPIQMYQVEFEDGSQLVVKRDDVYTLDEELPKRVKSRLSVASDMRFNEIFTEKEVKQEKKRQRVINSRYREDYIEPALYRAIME
Test: qHTS Assay for Inhibitors of JMJD2A-Tudor Domain; also: nearly all actives have a fitted effect of over 50% in size
Conditions: AlphaScreen JMJD2A-Tudor / H3K4me3 peptide binding; series mostly up to 114 µM; activity change, negative = inhibition: at the top concentration
% is scaled to controls: 0 for no effect and ±100 for the full control effect; potency is read from the fitted curve at half-maximal effect.

Activity change, negative = inhibition, inactive:
CCOc1nc(NCCN2CCOCC2)nc(Nc2ccc(C)cc2)n1 -20.1%
COc1ccc(C)cc1Nc1nc2ccccc2c2nnc(C)n12 -0.685%
CC(=O)N1c2ccccc2CC1C(=O)N1CCN(c2ccc(F)cc2)CC1 (centres undefined) -11.9%
CCc1cc2c(cc3c(=O)n(CC(=O)NCc4cccc(Cl)c4)nc(CC)n32)s1 -15.3%
COc1ccccc1CNC(=O)CCn1c(=O)c2ccccc2n(CC(=O)Nc2ccc(Br)cc2F)c1=O -1.02%
COc1ccc(C2/C(=C(/O)c3ccccc3)C(=O)C(=O)N2C)c(OC)c1 (centres undefined) -13%
Oc1oc(-c2ccccc2Br)nc1/C=N/c1ccccn1 -28.1%
CCC1CN(S(=O)(=O)c2cc(-c3cc(C)no3)ccc2C)c2cc(C)ccc2O1 (centres undefined) -13.3%
COC(=O)c1cc(NC(=O)c2sc3ccccc3c2Cl)cc(C(=O)OC)c1 -8.5%
CCOc1ccccc1NC(=O)CN1CCN(S(=O)(=O)c2ccc(Br)cc2)CC1 -5.5%
CCc1cnc2c(c1SCC(=O)c1ccccc1)c(=O)n(C)c(=O)n2C -8.44%
Cc1ccc(CN2CCCn3nc(C(=O)NCc4ccccc4Cl)cc3C2=O)cc1 -22.8%
CCn1cc2nc(SCc3cccc(F)c3)n(CCc3ccccc3)c(=O)c2n1 -13.6%
CCCn1c(NC(=O)C23CC4CC(CC(O)(C4)C2)C3)nc2ccccc21 -14.9%
Cc1ccc(O)c(NC(=O)CCS(=O)(=O)c2nc(-c3ccc4c(c3)OCO4)cc(C(F)(F)F)n2)c1 -25.6%
O=c1c2ccccc2c(-c2ccc(F)cc2)nn1-c1ccc(C(F)(F)F)cc1 28.6%
CCOc1ccccc1NC(=S)N1CCN(c2cccc(C)c2C)CC1 -24.9%
CCn1cc(C(=O)NCc2ccc(C)cc2)c(=O)c2cc(S(=O)(=O)N3CCc4ccccc4C3)ccc21 -23%
CCOc1ccc(CNC(=O)c2ccc3nc(CC)c(CC)nc3c2)cc1OC -13.7%
Cc1cccc(NC(=O)Cn2c(C(F)(F)F)nc3ccccc32)c1C -12.8%
CCc1ccc2oc(-c3ccc(NC(=O)c4cc5ccccc5o4)cc3)nc2c1 3.27%
CC(C)(C)c1ccc(OCC(=O)N2CCC(c3nc4ccccc4s3)CC2)cc1 -13.2%
COc1cc(COCC(O)CN2CCN(Cc3ccc4c(c3)OCO4)CC2)cc(OC)c1OC (centres undefined) -14.8%
CCOc1ccc(CCNC(=O)c2cc3c(=O)n(C)c4ccccc4c3n2C)cc1 -18.5%
CCOc1cccc(-c2nnc(SCC(=O)NC3CC3)n2C)c1 -3.03%
COc1ccc(-c2cc(NCc3ccc(F)cc3)n3cnnc3n2)cc1 -35.8%
CCOC(=O)N1CCN(C(=O)C(=O)Nc2sc3c(c2C#N)CC(C)(C)OC3)CC1 -9.02%
COc1ccccc1NC(=O)c1sc2nc(C)c(C(=O)Nc3ccc(Cl)cc3)c(-c3ccc(Br)cc3)c2c1N -2.39%
O=C(CNC(=O)COc1ccccc1)NCCc1ccccn1 -15.4%
CCC(=O)N1CCc2cc(S(=O)(=O)NC(Cc3ccccc3)C(=O)NCc3ccc(C)cc3)ccc21 (centres undefined) -3%
CCCC(=O)Nc1ccc(NC(=O)c2sc3ccccc3c2Cl)cc1 -8.17%
Cc1ccc(C(=O)Nc2ccc(OCc3cc(=O)n4c(C)csc4n3)cc2)cc1 -22.5%
CCOc1cccc(CNC(=O)c2ccc(N3CCCC3)c(NC(=O)Nc3ccccc3CC)c2)c1 -9.27%
COc1ccccc1/C=C/c1nc(C#N)c(NC(C)c2ccccc2)o1 (centres undefined) -14.2%
COc1cc2nc(NCC(C)c3ccccc3)n3nc(-c4ccccc4)nc3c2cc1OC (centres undefined) -26.5%
Clc1ccccc1CSc1nncn2c1cc1occc12 -27.5%
Nc1cc(N)nc(SCc2ccc(Cl)cc2)n1 -23.1%
COc1ccc(-n2c(C)nc3c(cnn3-c3ccc(F)cc3)c2=O)cc1 -6%
COc1cc(NC(=O)CSc2nc3nc(C)c(Cc4ccc(C)cc4)c(C)n3n2)cc(OC)c1OC -27.7%
O=C(O)c1c(CNCc2cccc(F)c2)c2ccccc2n1Cc1ccccc1 -20.5%
O=C(Nc1nnc(C2CC(=O)N(c3ccc(Cl)cc3)C2)s1)c1ccco1 (centres undefined) -10.6%
Cc1cccc(CSc2nc3ccncc3n2CC(=O)N(C)C2CCCCC2)c1 -8.05%
CCOc1ccc(CNC(=O)C2CCCN(S(=O)(=O)N(CC)c3ccc(OCC)cc3)C2)cc1 (centres undefined) -11%
CCOC(=O)c1sc2nc(CSCC(=O)OCc3ccc(C(=O)OC)o3)[nH]c(=O)c2c1C -18.7%
Cc1sc2nc(CSCC(=O)NC3CCCCC3)[nH]c(=O)c2c1C -13.1%
Cn1c(=O)sc2cc(NS(=O)(=O)c3ccc(C(C)(C)C)cc3)ccc21 -10.9%
CCOC(=O)c1ccc(NC(=O)c2c(NCc3cccc(OC)c3)sc3c2CCC3)cc1 -12.2%
CCOC(=O)C1CCCN(S(=O)(=O)c2cc(-c3cc(C)no3)ccc2OC)C1 (centres undefined) -10.9%
Cc1ccccc1C(=O)Nc1ccccc1NC(=O)c1ccccc1C -16.9%
CSCc1ccc(C(=O)Nc2cc(C)cc(C)c2)cc1 -8.45%
Cc1cc2c(cc1S(=O)(=O)CCC(=O)Nc1ccc(OC(F)(F)F)cc1)OCC(=O)N2 -12.2%
CCCCc1nn2c(=O)cc(COC(=O)c3ccc(NC(=O)c4ccccc4C)cc3)nc2s1 -21.9%

Potency, active:
COc1cc(OC)c2c(c1C(CCN1CCCCC1)c1ccc(N(C)C)cc1)OC(=O)CC2c1ccc(N(C)C)cc1 (centres undefined) 35.5 µM
CCCCC1(C(=O)OCC)NC(c2ccc(O)cc2)C2C(=O)N(c3ccccc3)C(=O)C21 (centres undefined) 28.2 µM
CC1(C)CC(N2CCN(C(c3ccccc3)c3ccccc3)CC2)=CC(=[N+]2CCCCC2)C1 25.1 µM
COc1ccc(/C(O)=C2\C(=O)C(=O)N(Cc3ccco3)C2c2ccc(OC)cc2OC)cc1 (centres undefined) 20 µM
C=CCn1c(C23CC4CC(CC(C4)C2)C3)n[nH]c1=S 11.2 µM
c1ccc2cc(OCCN3CCCC3)ccc2c1 7.94 µM
C[N+]1(CCNC(=O)/C=N/O)CCCCC1 50.1 µM
CC1CN(CCOc2ccccc2[N+](=O)[O-])CC(C)O1 (centres undefined) 22.4 µM
Cc1nc2ccccc2nc1N/N=C/c1ccc(O)cc1O 14.1 µM
S=c1[nH]nc(-c2ccco2)n1/N=C/c1ccc(Br)s1 28.2 µM
O=C(O)C1CCN1C1CCCCC1 (centres undefined) 31.6 µM
C=CCOc1cccc(CNn2cn[nH]c2=S)c1 22.4 µM
